Test results reported in PubChem BioAssay AID624246 (National Center for Advancing Translational Sciences (NCATS), 2012).
The whole screen tested about 370,000 compounds, of which about 100 (0.027%) were called active. This is one part of a sample in which actives are shown more often than they occur. Calls come from the whole dose curve; as a rule, active = well fitted inhibition curve with a large enough effect in the polarisation, with a control signal flat; inconclusive = small, poorly fitted or top-dose-only effect, or effect the other way, or a change in a side signal; inactive = no such curve, though single readings can be large or run the other way; the % refers to the polarisation.

Target: Transcriptional regulator ERG (Homo sapiens) (UniProt P11308)
Test: qHTS for Small Molecule Inhibitors of the ERG Ets/DNA interaction; note: % of control where 0% means no effect
Conditions: fluorescence polarization, His-ERG Ets domain / labelled DNA; series mostly up to 76.9 µM; FP activity, negative = inhibition: at the top concentration
Text: The Ets family of proteins is a family of ~30 conserved transcription factors defined by the presence of an ~85 amino acid domain referred to as the Ets domain, which mediates sequence-specific DNA binding to a core DNA element GGAA/T.The Ets family member ERG has been linked to several neoplasms. […] More extensive studies of the effects of over-expression of ERG in prostate cells have recently been carried out and have shown that over-expression of ERG results in increased invasion. […] We will carry out a high throughout screen to identify inhibitors of the interaction between ERG and DNA using a fluorescence polarization (FP) assay with a His-tagged ERG Ets domain and fluorescently-labeled DNA probes to develop small molecule inhibitors of this interaction as probes to test this hypothesis and lay the groundwork for the development of targeted therapies against ERG. NIH Molecular Libraries Probe Production Network [MLPCN] NIH Chemical Genomics Center [NCGC] Grant: NS066464 PI Name: John Bushweller, University of Virgina
1.5 ul of protein solution (1 uM ERG domain in 300mM KCl, 50mM Tris-HCl, 1mM EDTA, 1mM DTT, pH 7.5); 20 nl Control plate and compound library plate; 1.5 ul mixture of 5 nM Fluorescein-DNA and 100nM Texas-615-DNA solution in same buffer as above solution; measure fluorescence polarization sequentially for fluorescein (Excitation = 480 nm, Emission = 535s, 535p nm) and Texas red (Excitation = 555 nm, Emission = 632s, 632p nm).

Transcriptional regulator ERG (Homo sapiens), sequence (P11308 whole entry, looked up): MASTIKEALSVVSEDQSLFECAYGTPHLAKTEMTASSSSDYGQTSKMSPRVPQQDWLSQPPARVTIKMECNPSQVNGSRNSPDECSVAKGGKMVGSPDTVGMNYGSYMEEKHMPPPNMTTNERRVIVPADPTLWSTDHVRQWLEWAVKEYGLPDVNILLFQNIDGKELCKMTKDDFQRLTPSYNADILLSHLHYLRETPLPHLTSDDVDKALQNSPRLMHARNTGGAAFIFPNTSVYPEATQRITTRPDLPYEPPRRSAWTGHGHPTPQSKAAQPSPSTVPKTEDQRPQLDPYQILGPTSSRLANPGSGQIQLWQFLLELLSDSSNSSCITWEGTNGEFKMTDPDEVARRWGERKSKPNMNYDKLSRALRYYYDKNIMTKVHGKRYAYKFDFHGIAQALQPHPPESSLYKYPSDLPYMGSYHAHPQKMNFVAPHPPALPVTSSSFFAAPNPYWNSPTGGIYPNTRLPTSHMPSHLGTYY

FP activity, negative = inhibition, inactive:
Cc1c(CNC2CCCCC2)c(C(=O)O)c(C)n1Cc1cccc(Cl)c1 -2.9%, Cc1ccc(C)c(CNC(=O)c2cc3ccccn3n2)c1 -10.3%, Cc1ccc(CNC(=O)CSc2c3c(nc4cc(Cl)ccc24)CCCC3)cc1 -0.34%, Cc1ccccc1CNC(=O)C1CCCN(S(=O)(=O)N(C)c2ccc(F)cc2)C1 (configuration not stated) -3.29%, COc1ccc(NC(=O)CCCc2nnc3n(CCC(C)C)c(=O)c4sccc4n23)c(OC)c1 3.52%, O=C(/C=C/c1cn(CC(O)CN2CCc3ccccc32)c2ccccc12)c1ccc(Br)cc1 (configuration not stated) -7.5%, CN(C(=O)c1ccc2c(c1)N(Cc1cccc(Cl)c1)C(=O)c1ccccc1S2=O)C1CCCCC1 (configuration not stated) -4.59%, CCOc1ccccc1NC(=O)CN1CCN(S(=O)(=O)c2ccc(Br)cc2)CC1 2.57%, O=C1CN(C(=O)Nc2ccccc2C(F)(F)F)C(c2ccccc2)c2c(sc3c2CCCC3)N1 (configuration not stated) 6.74%, CCOc1ccc(-c2nonc2NC(=O)c2oc3ccc(C)cc3c2C)cc1OCC 0.0958%, Cc1ccc(C)c(N2CCN(CCCNC(=O)Nc3ccc(Cl)cc3)CC2)c1 1.63%, CCOC(=O)c1[nH]c(C)c(CCC(=O)NCc2ccccc2C)c1C -3.1%, COc1ccc(-c2cn3nc(N4CCC(C(=O)Nc5cccc(C)c5C)CC4)sc3n2)cc1 -1.85%, CCOc1cc(C2c3c(-c4ccc(Br)cc4)n[nH]c3C(=O)N2c2ccc(Cl)cc2)ccc1O (configuration not stated) 12%, COc1ccc(C)cc1NC(=O)COCc1cc(-c2cccs2)on1 8%, O=C(/C=C/c1ccccc1)Nc1cc(-c2nc3cc(Cl)ccc3o2)ccc1Cl 4.72%, COc1ccc(OC)c(NC(=O)CSC2=Nc3ccccc3C3=NC(CC(=O)NCc4ccc(F)cc4)C(=O)N23)c1 (configuration not stated) 5.04%, Cc1oc(-c2ccccc2F)nc1CN1CCC(C(=O)NCCc2ccc(Cl)cc2)CC1 -1.13%, CCOC(=O)c1c(NC(=O)/C=C/c2ccc(OC)cc2)sc2c1CCC(C)C2 (configuration not stated) 2.55%, CC(C)c1ccc(OCC(=O)N(Cc2ccc(N(C)C)cc2)C2CCS(=O)(=O)C2)cc1 (configuration not stated) -0.0046%, Cc1ccc(Cl)cc1NC(=O)CCC(=O)N1CC(C)Sc2ccccc21 (configuration not stated) 3.77%, CCOc1cccc(CC(=O)N2CCc3c([nH]c4ccccc34)C2c2ccc(F)cc2)c1OCC (configuration not stated) 1.73%, COc1ccc(Br)cc1C1CC(=O)Nc2c1c(C)nn2-c1nc(C)cc(C)n1 (configuration not stated) -7.83%, Fc1ccccc1Oc1ncnc2c1oc1ccccc12 -0.355%, COc1ccc(CCNC(=O)c2ccc(-n3c(C)cc4c3CCCC4)cc2)cc1OC -3.33%, Cc1ccc(C(=O)NCCSc2c(C)[nH]c3ccccc23)cc1C -6.47%, CC1Cc2cc(S(=O)(=O)CCC(=O)Nc3ccc(F)c(Cl)c3)ccc2N1C(=O)C1CC1 (configuration not stated) 0.16%, CCc1ccc(C(=O)CC2(O)C(=O)N(CCc3ccccc3)c3ccc(Br)cc32)cc1 (configuration not stated) -0.514%, COc1ccccc1NC(=O)C1=C(C)Nc2nc(SCC(=O)c3ccc(C)cc3)nn2C1c1ccccc1C (configuration not stated) -8.08%, O=C(Nc1ccccc1F)C(c1ccccc1)N1Cc2ccccc2C1=O (configuration not stated) -0.37%, Cc1ccccc1C(=O)NCc1nc(-c2ccc(Cl)cc2)no1 -2.03%, COc1ccc(NC(=O)CSC2=Nc3ccccc3C3=NC(CC(=O)NCc4ccccc4OC)C(=O)N23)cc1Cl (configuration not stated) -0.573%, CCN(CC)CCNC(=O)CN1N=C(c2ccc(OC)cc2)CCC1=O -3.32%, N#Cc1ccc(-c2cccs2)nc1SCc1ccc(Br)cc1 12.1%, Cc1ccc(OCCSc2nc(C)c(Cc3ccccc3)c(=O)[nH]2)cc1 1.16%, COc1ccc(CNC(=O)CC2Oc3ccc(C)cc3NC2=O)cc1 (configuration not stated) 1.76%, O=C1Cc2cc(S(=O)(=O)Nc3ccc(OC(F)(F)F)cc3)cc3c2N1CCC3 10%, COc1ccc(N2CCN(c3nc(-c4ccccc4F)nc4ccccc34)CC2)cc1 -3%, CCOc1cccc(C(=O)Nc2nnc(S(=O)(=O)N(C)c3ccc(C)cc3)s2)c1 0.655%, CC1CCN(C(=O)Cn2c(=O)n(-c3ccc(Cl)cc3)c(=O)c3c4c(sc32)CCC4)CC1 4.19%, CC(=O)c1nn(-c2ccc(OC(F)(F)F)cc2)nc1Nc1ccccc1 -1.16%, O=C1N(Cc2ccccc2)c2ccc(Cl)cc2C1(O)c1c[nH]c2ccccc12 (configuration not stated) 0.882%, COc1ccc(CCNC(=O)c2c3c(nc4ccccc24)C(=O)N(C2CCCCC2)C3)cc1OC 0.33%, COc1cccc(N=C2SC(C(=O)Nc3cccc(Cl)c3)CC(=O)N2C)c1 (configuration not stated) -5.94%, CC1=C(C(=O)OCC(C)C)C(c2ccc(OCc3ccccc3)cc2)N2C(=O)CCSC2=N1 (configuration not stated) -0.84%, CC(C)c1ccc(NC(=O)C2CCN(c3nc(-c4ccc(C(C)C)cc4)no3)CC2)cc1 2.37%, CCC1(C)CC(=O)c2c(ccc3oc(C(=O)Nc4ccc(C(C)=O)cc4)c(C)c23)O1 (configuration not stated) -5.73%
